Screening data from PubChem BioAssay.
This is one part of a sample in which hits are shown more often than they occur.
Pf Dd2 growth: inhibitors of Plasmodium falciparum Dd2 growth. P. falciparum Dd2 growth, SYBR Green, 72 h. Potency, µM (series often up to 28.9 µM), inactives show at the highest dose activity, negative = inhibition, hits mostly inhibitors. 4.3% of 120,000 active. AID 1347417; active means well fitted inhibition curve with a large enough effect;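 further: plate controls were DMSO vehicle for no effect and reference drug for full effect; nearly all actives have a fitted effect of over 65% in size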
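Infected erythrocytes (Dd2, 0.3% parasitemia, 2.5% hematocrit final) are added to compound in RPMI-1640/Albumax II medium, grown 72 h at 37C in low oxygen, then lysed with saponin/Triton-X containing SYBR Green and read by fluorescence.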
* marks the source's active call; other numbers are inactive results; i = inactive; [ ] = another dose, or the depositor's remark. Potency means the concentration at half of the fitted maximal effect.

SMILES	Pf Dd2 growth
O=C(c1ccc(Oc2ccccc2)cc1)N1CCNc2cnc(Nc3cccnc3)nc2C1	12.6µM*
COc1ccc(N2CCN(CCCNC(=O)Nc3ccccc3)CC2)cc1	i
CNc1cc(C(=O)N2CCN(CC(=O)O)CC(O)C2)ccn1 (configuration not stated)	-3.6%
Cc1ccc2c(C)c(C(=O)N3CCC(c4nc5ccccc5s4)CC3)oc2c1C	83.9%
CC(C)NC1(Cc2cc(CCO)on2)COC1	7.0%[44.1 µM]
CCCCSc1nnc2[nH]c(=O)cc(C)n12	8.4%
O=C(NCc1ccccc1)N1CCC(Cc2nc(-c3ccccc3)n[nH]2)C1 (configuration not stated)	-11.4%
CC[C@H]1CN(C(=O)c2ccc(F)cc2)CC[C@H]1CC(=O)N(CC)C(=O)NCCCN(C)C	i
COc1ccccc1-c1nc(-c2nnn3c2COC(c2ccccc2Cl)C3)no1 (configuration not stated)	-5.2%
CCCc1cc(CN(C)c2nc(CCN)nc3sc(C)c(C)c23)[nH]n1	10µM*
Cc1noc(C)c1CC(=O)N[C@@H]1CN(Cc2cccnc2)C[C@H]1CN(C)C	35.4%
Cc1nn2c(c1-c1ccccc1[S+](C)(=O)[O-])N(C(=O)c1cccc(Cl)c1)CCC2	-12.0%[44.1 µM]
CN(Cc1ccccc1)C(=O)C[C@@H]1CCNC[C@@H]1Cc1cc(-c2ccccc2)on1	5.01µM*
CCN(Cc1ccccc1)S(=O)(=O)c1ccc(F)c(C(=O)Nc2cc(C)ccc2OC)c1	24.1%
Cn1c2c(c(=O)n(C)c1=O)C(c1ccccc1C(F)(F)F)CC(=O)N2 (configuration not stated)	i
CC(C)C[C@@H]1N[C@H](C(=O)NCCN(C)C)Cc2cn(Cc3ccccn3)c3cccc1c23	-18.8%[44.1 µM]
O=C(CCc1nc(C2CCCN2C(=O)c2n[nH]c3ccccc23)no1)NCc1ccccc1 (configuration not stated)	i
COc1ccc(CCNC(=O)C(=O)Nc2ccccc2F)cc1	i
CC(C)C[C@@H]1N[C@H](C(=O)NC2CCCC2)Cc2cn(Cc3nccn3C)c3cccc1c23	-4.5%[44.1 µM]
CC(C)c1ccc(NC(=O)c2cnn3c(C(F)F)cc(-c4ccccc4)nc23)cc1	5.01µM*
O=C(Nc1cccc(C(F)(F)F)c1)c1cnc2c(c1)N(C(=O)CCc1ccccc1)CCC2	i
COc1ccc(OC2CN(Cc3ccc(NC(C)=O)cc3)C2)cc1	-2.6%
O=C1Nc2ccccc2CC12CN(Cc1ccc(C(F)(F)F)cc1)C2	54.3%
CCOC(=O)c1c(C)[nH]c(C)c1S(=O)(=O)NCC(=O)Nc1cccc(C#N)c1	6.1%
CSCc1ccc(C(=O)N2CC[C@@H]3[C@@H](CCC(=O)N3CCN)C2)o1	-16.5%
SMILES	Pf Dd2 growth
Cc1ccc(Cl)cc1N1CCN(S(=O)(=O)c2ccc3[nH]c4c(c3c2)CCCC4)CC1	-24.7%
O=C(NC1CC1)[C@@H]1CN(Cc2ccc(Cl)cc2F)C[C@H]1CO	7.94µM*
COc1ccc(NC(=O)CCS(=O)(=O)c2nc(-c3cccs3)cc(C(F)(F)F)n2)cc1	2.4%
COCCNC(=O)CCCN1C(=O)COc2ccc(C(=O)COc3ccc(Cl)c(C)c3)cc21	i
Cc1nn(-c2ccc(C(C)C)cc2)c(C)c1[C@@H]1C=C[C@@H](NCc2ccc(F)cc2)C1	3.98µM*
CCCc1noc(-c2cn(C3CCN(C(=O)c4ccc(OC)c(OC)c4)CC3)nn2)n1	i
CC(C)c1noc(-c2cn(C3CCN(C(=O)Cc4ccc(Br)cc4)C3)nn2)n1 (configuration not stated)	i
N#Cc1cccc(NC(=O)N2CCC[C@@H](O)[C@H](NC(=O)c3ccc(OCc4ccc(F)cc4)cc3)C2)c1	5.01µM*
COc1ccccc1-c1[nH]nc2ncc(C(=O)N(C)c3ccccc3)nc12	-22.4%[44.1 µM]
CCOc1cc(-c2noc(-c3ncn4c3COC(c3ccc(OC)cc3)C4)n2)ccc1OC (configuration not stated)	2.51µM*
O=C(O)c1cnc2c(c1)n(CCN1CCCC1)c(=O)n2CCc1ccccn1	-1.5%
COc1ccc([C@H]2CN(C(=O)c3ccccc3-c3nn[nH]n3)C[C@@H]2N)cc1	-18.6%
CCOC(=O)c1nnc2c(-c3ccc(F)cc3)c(C)nn2c1N	-8.5%
COc1ccc(NC(=O)c2cc3c(=O)n(C)c4ccccc4c3s2)cc1Cl	4.3%
C=CCc1ccccc1OCCN(C)Cc1ccc(S(C)(=O)=O)cc1	-14.1%
Cc1ccc(-c2cccc(CN3C4CCC3CN(C(=O)Nc3ccccc3F)C4)c2)c(C)c1	-18.0%
COc1ccc(-c2nc3c(c(=O)[nH]2)CCN(C(=O)CSc2ccccc2)C3)cc1	4.47µM*
